In PubChem BioAssay (NCI):
The panel holds about 83,000 compounds, 20% with a hit somewhere; the sample as a whole holds those more often.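 Growth was measured after 48 h exposure to one concentration of compound in 96-well plates. Values under 10 count as active.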 Values without a mark were called inactive. Active and inactive are the calls of the source.

Legend:
Experiment in all cases: NCI-60 one-dose screen, 48 h (100 = growth as untreated, 0 = no growth, -100 = all killed)
Conditions in all cases: 10 µM unless noted
[1] = tested on: NCI-H23 lung
[2] = tested on: NCI-H226 lung
[3] = tested on: NCI-H322M lung
[4] = tested on: HOP-62 NSCLC
[5] = tested on: NCI-H460 lung
[6] = tested on: NCI-H522 lung
[7] = tested on: A549/ATCC NSCLC
[8] = tested on: 786-0 renal
[9] = tested on: COLO 205 colon
[10] = tested on: DU-145 prostate
[11] = tested on: K-562 leukemia
[12] = tested on: MALME-3M melanoma
[13] = tested on: MDA-MB-231 breast
[14] = tested on: RXF 393 renal
[15] = tested on: SF-268 CNS
[16] = tested on: SF-295 CNS
[17] = tested on: SF-539 CNS
[18] = tested on: UACC-257 melanoma
[19] = tested on: M14 melanoma

Row | Compound | growth [1] [%] | growth [2] [%] | growth [3] | growth [4] | growth [5] | growth [6] | growth [7] [%] | growth [8] | growth [9] | growth [10] [%] | growth [11] | growth [12] | growth [13] | growth [14] | growth [15] [%] | growth [16] | growth [17] | growth [18] | growth [19]
1 | CCN(CC)CCCC(C)Nc1ccnc2ccc(Oc3ccccc3)cc12 (configuration not stated) | 90.6 | 120 | 72% | 86.6% | 95.2% | 36.2% | 81.6 | 72.3% | 41.4% | 88.6 | 13.7% | -38.6% (active) | 42.5% | 24.5% | 66.2 | 93.7% | -41.3% (active) | -54.1% (active) | -58% (active)
2 | CS(=O)(=O)c1ccc(C(=O)N/N=C/c2ccccc2Cl)cc1 | 94.8 | 97.4 | 99.2% | 87.3% | 101% | 96.4% | 78.4 | 97.2% | 90.9% | 98.8 | 67.5% | 100% | 93.6% | 117% | 100 | 103% | 101% | 64.5% | 91.9%
3 | COc1ccc(Cl)cc1Nc1nc(C(F)(F)F)ccc1C(=O)NN | 39.9 | 24.1 | 4.64% (active) | -30.8% (active) | 70.3% | 12.9% | 47.6 | 2.09% (active) | 12.5% | 40 | 55.7% | 8.85% (active) | 5.57% (active) | -3.01% (active) | 26.4 | 16.7% | 31.2% | 28.3% | 38%
4 | CN(C)CCNC(=O)n1cc(-c2ccncc2)c(-c2cc(O)cc(Cl)c2)n1 | 108 | 102 | 128% | 98.2% | 93.5% | 115% | 107 | 81.4% | 88.6% | 102 | 74.8% | 6.11% (active) | 88.6% | 84.4% | 96.8 | 117% | 82.5% | 40.6% | 27.6%
5 | Cn1cnc([N+](=O)[O-])c1S(=O)(=O)Oc1cccc2ccccc12 | 85.5 | 88.1 | 104% | 84.6% | 106% | -84.3% (active) | 98.4 | 62.7% | -89.7% (active) | 43.1 | 3.91% (active) | -39.9% (active) | 76.3% | 19.6% | 83.7 | 102% | 52.8% | 71% | -62.9% (active)
6 | S=C(Cc1ccccc1)N1CCN(c2ccccc2Cl)CC1 | 100 | 96.9 | 96.3% | 105% | 107% | 88.2% | 95.1 | 96.7% | 109% | 102 | 89.8% | 95.2% | 100% | 117% | 95.2 | 90.7% | 105% | 110% | 99.1%
7 | CC(CN1CCN(CC(C)Nc2ccnc3cc(Cl)ccc23)CC1)Nc1ccnc2cc(Cl)ccc12 (configuration not stated) | 62.3 | 26.6 | 20.7% | -18.4% (active) | -30.4% (active) | -29.4% (active) | 15.7 | -9.83% (active) | -85% (active) | 30 | -21.9% (active) | -55.5% (active) | -19% (active) | -69.4% (active) | 16.7 | -48.2% (active) | -82.4% (active) | -61.4% (active) | -88% (active)
8 | CCOC(=O)c1cc(N)nc2ccccc12 | 99.2 | 102 | 156% | 94.7% | 96.3% | 101% | 122 | 102% | 112% | 104 | 91.1% | 139% | 107% | 109% | 91.1 | 100% | 97.8% | 115% | 108%
